The source of these data is ChEMBL document CHEMBL1961873, “Compounds: GSK PKIS; Assays: Nanosyn kinase panel” (2012).

Structures are written as SMILES. Values joined by “and” are separate entries in the source; they are usually repeats but may differ in a detail not shown here. Equal values may be shown once.

The term inhibition denotes the drop in the measured response relative to a control, in per cent.

In one assay the target is Cyclin-dependent kinase 2 (Homo sapiens) (UniProt P24941). To be noted: at 0.1 µM.
Regarding `Cc1cc(O)cc(C)c1/C=C/c1cncc(C(N)=O)c1`, the inhibition came out at 2.51%.

For `CC1=C(C(=O)Nc2ccc3[nH]ncc3c2)C(c2ccc(F)cc2)N=C(c2ccc(C(F)(F)F)nc2)N1` (configuration not stated), the inhibition is 2.03%.

On to `COc1c(C(N)=O)cc(-c2ccc(Cl)cc2)cc1-c1ccc(S(N)(=O)=O)cc1`, for which the inhibition is 2.17%.

Consider `Cc1cc(O)cc(C)c1/C=C/c1cncc(C(=O)OC(C)(C)C)c1`, for which the inhibition was 2.66%.

Take `COc1ccc(Nc2ncc(-c3ccccc3)o2)cc1OC`: the inhibition is 7.2%.

For the molecule `Fc1ccc(Nc2nccc(-c3c(-c4ccc(C(F)(F)F)cc4)nn4ncccc34)n2)cc1F`, the inhibition is 3.94%.

Turning to `O=C(O[C@H]1CN[C@H](C#Cc2cc3ncnc(Nc4ccc(OCc5cccc(F)c5)c(Cl)c4)c3s2)C1)N1CCOCC1`, the inhibition was 4.21%.

Take `COc1ccc2ncn(-c3cc(O[C@H](C)c4ccccc4C(F)(F)F)c(C(N)=O)s3)c2c1`: the inhibition was -0.81%.

As to `CNC(=O)c1ncccc1Nc1nc(Nc2cc3c(cc2OC)CCCN3C(=O)CN(C)C)nc2[nH]ccc12`, the inhibition was found to be 7.73%.

Turning to `COc1ccccc1-c1cc(/C=C2\C(=O)Nc3ncc(Br)cc32)cc(Br)c1O`, the inhibition worked out at 7.89%.

As to `c1cnn2ncc(-c3ccnc(NCCCN4CCOCC4)n3)c2c1`, the inhibition was found to be 5.32%.

Regarding `CCCNc1cccc(-n2ncc3c(N/N=C/c4ccncc4)ncnc32)c1`, the inhibition is 1.17%.

As for `OCCCNc1nccc(-c2c(-c3ccc(F)cc3)nn3cc(C(F)(F)F)ccc23)n1`, the inhibition was 0.52%.

On to `CS(=O)(=O)Nc1ccc(-c2ccc3c(NC(=O)C4CC4)n[nH]c3c2)cc1`, for which the inhibition amounted to 2.71%.

In the case of `CN1CCC(C(=O)Nc2n[nH]c3nc(-c4ccc(O)cc4)c(Br)cc23)CC1`, the inhibition was 9.58% and 5.38%.

Turning to `CS(=O)(=O)Nc1ccc(-c2cc(-c3ccccc3)cc(C(N)=O)c2N)cc1`, the inhibition was determined as 0.2%.

Turning to `COc1cccc(Nc2nccc(-c3cnn4ncccc34)n2)c1`, the inhibition worked out at 64.7%.

As to `CS(=O)(=O)CCNCc1ccc(-c2ccc3ncnc(Nc4ccc(OCc5ccccc5)cc4)c3c2)o1`, the inhibition stood at 2.45%.

Turning to `CC(C)c1ccc(-c2cc(-c3c[nH]nc3-c3ccccn3)ccn2)cc1`, the inhibition is 1.12%.

For the molecule `FC(F)(F)CNc1nccc(-c2cnn3ncccc23)n1`, the inhibition was 4.11%.

In the case of `Cc1nnc(-c2cccc(-c3ccc(C(=O)NCC4CC4)cc3)c2)o1`, the inhibition came out at 4.78%.

As for `COc1ccc(-c2nn3ncccc3c2-c2ccnc(Nc3ccc(F)c(F)c3)n2)cc1`, the inhibition came out at 3.63%.

For `O=C(Nc1n[nH]c2nnc(-c3cccnc3)cc12)C1CC1`, the inhibition is 38.9%.

In the case of `NS(=O)(=O)c1ccc(N/N=C2\C(=O)Nc3cccc(CCc4ccncc4)c32)cc1`, the inhibition was found to be 53.5%.

Take `CNC(=O)c1cncc(/C=C/c2ccccc2C)c1`: the inhibition turned out to be 12%.

In the case of `NS(=O)(=O)c1ccc(N/N=C2\C(=O)Nc3ccc(C(=O)NCc4ccncc4)cc32)cc1`, the inhibition worked out at 78%.

In the case of `CCS(=O)(=O)c1ccc(OC)c(Nc2ncc(-c3cccc(F)c3)o2)c1`, the inhibition came out at 4.05%.

For `COc1cccc(-n2ncc3c(N/N=C/c4ccc(C(=O)NCCN(C)C)cc4)ncnc32)c1`, the inhibition amounted to 13.4%.

Consider `COC(=O)Nc1nc2ccc(Oc3ccc(NC(=O)Nc4cc(C(F)(F)F)ccc4F)cc3)cc2s1`, for which the inhibition worked out at 1.36%.

In the case of `Cn1c(-c2nonc2N)nc2cnccc21`, the inhibition came out at 3.69%.

Turning to `CCN1CCC(C(=O)Nc2n[nH]c3nnc(-c4cccc(F)c4F)cc23)CC1`, the inhibition stood at 3.75%.

A further assay has the same target. As to conditions: at 1 µM.
Consider `Cc1cc(O)cc(C)c1/C=C/c1cncc(C(N)=O)c1`, for which the inhibition was 3.29%.

In the case of `CC1=C(C(=O)Nc2ccc3[nH]ncc3c2)C(c2ccc(F)cc2)N=C(c2ccc(C(F)(F)F)nc2)N1` (configuration not stated), the inhibition is 3.67%.

For `COc1c(C(N)=O)cc(-c2ccc(Cl)cc2)cc1-c1ccc(S(N)(=O)=O)cc1`, the inhibition stood at 3.13%.

`Cc1cc(O)cc(C)c1/C=C/c1cncc(C(=O)OC(C)(C)C)c1`: the inhibition stood at 6.74%.

As for `COc1ccc(Nc2ncc(-c3ccccc3)o2)cc1OC`, the inhibition turned out to be 27.6%.

`Fc1ccc(Nc2nccc(-c3c(-c4ccc(C(F)(F)F)cc4)nn4ncccc34)n2)cc1F`: the inhibition came out at 3.93%.

For `O=C(O[C@H]1CN[C@H](C#Cc2cc3ncnc(Nc4ccc(OCc5cccc(F)c5)c(Cl)c4)c3s2)C1)N1CCOCC1`, the inhibition is 2.99%.

`COc1ccc2ncn(-c3cc(O[C@H](C)c4ccccc4C(F)(F)F)c(C(N)=O)s3)c2c1`: the inhibition is 1.48%.

For the molecule `CNC(=O)c1ncccc1Nc1nc(Nc2cc3c(cc2OC)CCCN3C(=O)CN(C)C)nc2[nH]ccc12`, the inhibition is 9.82%.

Turning to `COc1ccccc1-c1cc(/C=C2\C(=O)Nc3ncc(Br)cc32)cc(Br)c1O`, the inhibition stood at 9.34%.

On to `c1cnn2ncc(-c3ccnc(NCCCN4CCOCC4)n3)c2c1`, for which the inhibition came to 5.99%.

For `CCCNc1cccc(-n2ncc3c(N/N=C/c4ccncc4)ncnc32)c1`, the inhibition stood at 9.16%.

With `OCCCNc1nccc(-c2c(-c3ccc(F)cc3)nn3cc(C(F)(F)F)ccc23)n1`, the inhibition turned out to be 3.87%.

In the case of `CS(=O)(=O)Nc1ccc(-c2ccc3c(NC(=O)C4CC4)n[nH]c3c2)cc1`, the inhibition amounted to 5.01%.

As for `CN1CCC(C(=O)Nc2n[nH]c3nc(-c4ccc(O)cc4)c(Br)cc23)CC1`, the inhibition is 38.8% and 32.5%.

As to `CS(=O)(=O)Nc1ccc(-c2cc(-c3ccccc3)cc(C(N)=O)c2N)cc1`, the inhibition stood at 1.37%.

Regarding `COc1cccc(Nc2nccc(-c3cnn4ncccc34)n2)c1`, the inhibition is 78.6%.

As for `CS(=O)(=O)CCNCc1ccc(-c2ccc3ncnc(Nc4ccc(OCc5ccccc5)cc4)c3c2)o1`, the inhibition is 3.9%.

Consider `CC(C)c1ccc(-c2cc(-c3c[nH]nc3-c3ccccn3)ccn2)cc1`, for which the inhibition was 1.4%.

With `FC(F)(F)CNc1nccc(-c2cnn3ncccc23)n1`, the inhibition amounted to 16.4%.

Take `Cc1nnc(-c2cccc(-c3ccc(C(=O)NCC4CC4)cc3)c2)o1`: the inhibition was 4.88%.

Take `COc1ccc(-c2nn3ncccc3c2-c2ccnc(Nc3ccc(F)c(F)c3)n2)cc1`: the inhibition was 3.97%.

On to `O=C(Nc1n[nH]c2nnc(-c3cccnc3)cc12)C1CC1`, for which the inhibition was found to be 75.3%.

Regarding `NS(=O)(=O)c1ccc(N/N=C2\C(=O)Nc3cccc(CCc4ccncc4)c32)cc1`, the inhibition was determined as 67.7%.

Turning to `CNC(=O)c1cncc(/C=C/c2ccccc2C)c1`, the inhibition was found to be 16.4%.

Consider `NS(=O)(=O)c1ccc(N/N=C2\C(=O)Nc3ccc(C(=O)NCc4ccncc4)cc32)cc1`, for which the inhibition was 86.2%.

As to `CCS(=O)(=O)c1ccc(OC)c(Nc2ncc(-c3cccc(F)c3)o2)c1`, the inhibition came out at 5.69%.

For the molecule `COc1cccc(-n2ncc3c(N/N=C/c4ccc(C(=O)NCCN(C)C)cc4)ncnc32)c1`, the inhibition is 48.4%.

As for `COC(=O)Nc1nc2ccc(Oc3ccc(NC(=O)Nc4cc(C(F)(F)F)ccc4F)cc3)cc2s1`, the inhibition worked out at 2.74%.

Take `Cn1c(-c2nonc2N)nc2cnccc21`: the inhibition was determined as 11.6%.

`CCN1CCC(C(=O)Nc2n[nH]c3nnc(-c4cccc(F)c4F)cc23)CC1`: the inhibition was determined as 12.4%.
